Here are results for 15 compounds from PubChem BioAssay (Tox21).

Experiment [1] is described as follows: qHTS assay to identify small molecule antagonists of the vitamin D receptor (VDR) signaling pathway - cell viability counter screen (AID 743225). Further: nearly all actives have a fitted effect of over 50% in size. Further: potency means the concentration at half of the fitted maximal effect. Particulars: VDR-bla HEK293T viability, CellTiter-Glo luminescence, 16 h; series mostly up to 61 µM. The method, boiled down: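 Same-well multiplex: following 16 h treatment of HEK 293T cells carrying a UAS-driven beta-lactamase reporter with compound and agonist (3 nM final), and a 2 h FRET substrate step, CellTiter-Glo was added and luminescence read after 30 min.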
In general terms: Quantitative high-throughput screening tests each substance at several concentrations.

The nature of experiment [2]: qHTS assay to identify small molecule agonists of the endoplasmic reticulum stress response signaling pathway (AID 1159516; active means well fitted activation curve with a large enough effect in the signal ratio in the repeat runs, not every such curve was filed as active; the % refers to the signal ratio). Particulars: ESRE-bla HeLa, ER stress beta-lactamase reporter, 5 h; series mostly up to 61 µM. The method, boiled down: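 Tox21 10K library screened in quantitative HTS format on ESRE-bla HeLa cells, a beta-lactamase reporter under ER stress response element control; 5 hr treatment, FRET read.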

A short description of experiment [3]: qHTS assay to identify small molecule agonists of the endoplasmic reticulum stress response signaling pathway - cell viability counter screen (AID 1159517; calls by dose curve; further: nearly all actives have a fitted effect of over 50% in size; further: potency means the concentration at half of the fitted maximal effect). Particulars: ESRE-bla HeLa viability, CellTiter-Glo luminescence, 5 h; series mostly up to 61 µM. The method, boiled down:
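Counter-screen wells were identical to the reporter wells. Cells were plated at 1,500 per well and dosed for 5 hr, then read for luminescence 30 min after CellTiter-Glo addition.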

Experiment [4] can be described thus: qHTS assay to identify small molecule antagonists of the retinoid-related orphan receptor gamma (ROR-gamma) signaling pathway - cell viability counter screen (AID 1159520). Further: nearly all actives have a fitted effect of over 50% in size. Further: potency means the concentration at half of the fitted maximal effect. Particulars: Tet-on RORgamma CHO cells viability, ATP luminescence, 16 h; series mostly up to 92.4 µM. The method, boiled down:
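Tet-on ROR gamma CHO cells were given compounds for 2 hr, then doxycycline hyclate at 1 uM final, and incubated 16 hr at 37 C. Viability was measured as ATP content by CellTiter-Glo luminescence.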

The target of experiment [5] is Nuclear receptor ROR-gamma (Homo sapiens) (UniProt P51449). Kind of experiment: qHTS assay to identify small molecule antagonists of the retinoid-related orphan receptor gamma (ROR-gamma) signaling pathway (AID 1159521; further: nearly all actives have a fitted effect of over 50% in size; further: potency means the concentration at half of the fitted maximal effect). Particulars: Tet-on RORgamma CHO cells, RORE-luciferase, 16 h; series mostly up to 92.4 µM. The method, boiled down:
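Inducible-expression reporter assay: doxycycline (1 uM final) switched on RORγ in CHO cells bearing a ROR response element-luciferase construct, with test compounds present from 2 h beforehand. Decreased luminescence after 16 h defined antagonist activity.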

The nature of experiment [6]: qHTS assay to identify small molecule agonists of the AP-1 signaling pathway (AID 1159526; calls by dose curve). Particulars: ME-180 AP-1-bla reporter, beta-lactamase FRET ratio, 5 h; series mostly up to 76.8 µM.
Experiment [7] has as its target Retinoic acid receptor RXR-alpha (Homo sapiens) (UniProt P19793). Put plainly: qHTS assay to identify small molecule agonists of the RXR signaling pathway (AID 1159527; calls by dose curve; further: nearly all actives have a fitted effect of over 35% in size). Particulars: HEK293T RXRa-UAS-bla, beta-lactamase ratio, 16 h; series mostly up to 76.8 µM. The method, boiled down:
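Compounds in DMSO were added to RXR-alpha-UAS-bla HEK 293T cells kept in 2% charcoal-stripped serum, and incubated 16 hr at 37 C with 5% CO2. Reporter signal came from a 2 hr B/G FRET substrate step.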

Experiment [8] in a line: qHTS assay to identify small molecule agonists of the RXR signaling pathway - cell viability counter screen (AID 1159529). Further: nearly all actives have a fitted effect of over 50% in size. Further: potency means the concentration at half of the fitted maximal effect. Particulars: RXR-alpha-bla HEK293T viability, CellTiter-Glo, 16 h; series mostly up to 76.8 µM. The method, boiled down: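 Counter screen: CellTiter-Glo luminescence. Cells: RXR-alpha-UAS-bla HEK 293T. Medium: 2% charcoal-stripped FBS. Treatment: 16 h, 37 C. Reagent incubation: 30 min, RT.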

Experiment [9] in a line: qHTS assay to identify small molecule agonists of the AP-1 signaling pathway - cell viability counter screen (AID 1159525; calls by dose curve; further: nearly all actives have a fitted effect of over 55% in size; further: potency means the concentration at half of the fitted maximal effect). Particulars: ME-180 (cervical carcinoma) AP-1-bla cells viability, ATP luminescence, 5 h; series mostly up to 76.8 µM. The method, boiled down:
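AP-1-bla ME-180 cells in Opti-MEM with 0.5% dialyzed FBS, compound exposure 5 h at 37 C in 15-point titration. Viability read in the same wells as ATP content by CellTiter-Glo luminescence, normalised to tetra-n-octylammonium bromide and DMSO controls.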

Values joined by “and” are separate entries in the source; they are usually repeats but may differ in a detail not shown here. Equal values may be shown once. Results filed as inconclusive are left out. The source holds several records for some structures; these can differ, active in one and inactive in another. Active and inactive are the calls of the source. Unless noted, the call rests on the fitted dose curve; in most records, active means well fitted curve in the direction sought with a large enough effect in the repeat runs; inconclusive means weak or mixed curves; inactive means no such curve, though single readings can be large; an effect the other way counts as inactive or inconclusive.

Chain of Retinoic acid receptor RXR-alpha (Homo sapiens) (P19793 whole entry, looked up): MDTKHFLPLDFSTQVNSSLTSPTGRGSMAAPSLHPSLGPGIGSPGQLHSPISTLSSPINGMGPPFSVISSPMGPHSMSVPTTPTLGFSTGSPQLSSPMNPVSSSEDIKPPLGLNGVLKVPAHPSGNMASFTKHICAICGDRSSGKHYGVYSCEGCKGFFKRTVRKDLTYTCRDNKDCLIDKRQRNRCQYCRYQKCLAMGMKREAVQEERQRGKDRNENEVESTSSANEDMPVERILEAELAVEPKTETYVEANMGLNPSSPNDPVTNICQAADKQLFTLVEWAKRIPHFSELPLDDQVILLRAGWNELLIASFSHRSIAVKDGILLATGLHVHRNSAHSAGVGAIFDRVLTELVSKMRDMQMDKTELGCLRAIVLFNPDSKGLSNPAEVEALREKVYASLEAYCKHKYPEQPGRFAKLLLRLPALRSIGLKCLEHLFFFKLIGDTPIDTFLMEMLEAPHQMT

Take `CNC1(C)C2CCC(C2)C1(C)C` (configuration not stated): the Potency entry in [1], in [3], in experiment [4], in experiment [5], in experiment [6] and in [7] was “inactive” in each case. Besides, the Potency entry in experiment [8] is “inactive”. Also, the compound was called inactive in experiment [2].

`CO[Si](OC)(OC)c1ccccc1`: the Potency entry in experiment [1], in experiment [3], in [4], in [5], in experiment [9] and in experiment [6] was “inactive” throughout. The Potency result in experiment [7] and in [8] was “inactive” in each case. Further, in experiment [2], the compound was called inactive.

`Nc1ccc(O)cc1`: the Potency result in [1], in experiment [3], in [6] and in experiment [7] was “inactive” throughout. The compound was classed as inactive in [2]. Moreover, the Potency in [4] was 63.5 µM (active) and inactive; in [5], 31.8 µM (active) and inactive; in experiment [9], 32.1 µM (active) and inactive.

Consider `O=C(Cl)c1cccc(C(=O)Cl)c1`, for which the Potency entry in experiment [1], in experiment [3], in experiment [4], in experiment [5], in [6] and in experiment [7] was “inactive” each time. In [8], the Potency entry is “inactive”. For the same compound, in experiment [2], the result was inactive.

For the compound `CCCCCC(=O)O[C@]1(C(C)=O)CC[C@H]2[C@@H]3CCC4=CC(=O)CC[C@]4(C)[C@H]3CC[C@@]21C`, the Potency in experiment [1] is 43.4 µM (active) and 23.9 µM (active); in [4], 60.7 µM (active); in experiment [5], 27.1 µM (active) and 23.7 µM (active); in experiment [8] it was 19.4 µM (active) and 23.9 µM (active). In addition, the Potency result in experiment [3], in [9] and in [6] was “inactive” in each case.

As to `CCCNC(C)C(=O)Nc1ccccc1C` (configuration not stated), the Potency result in experiment [1], in [3], in experiment [4], in experiment [5], in [6] and in experiment [7] was “inactive” throughout. Moreover, in experiment [8], the Potency entry was “inactive”. For the same compound, the compound was classed as inactive in experiment [2].

As to `N[C@@H]1CONC1=O`, the Potency entry in experiment [1], in experiment [3], in experiment [4], in [5], in experiment [9] and in experiment [6] was “inactive” in each case. The Potency result in experiment [7] and in [8] was “inactive” each time. Also, the result in experiment [2] was inactive.

Regarding `O=C1Nc2ccccc2C1(c1ccc(O)cc1)c1ccc(O)cc1`, the Potency result in experiment [1], in experiment [3], in [4], in [5], in experiment [7] and in experiment [8] was “inactive” in each case. Besides, in [2], the compound was classed as inactive.

For `C=CC(=O)OCCCCCCOC(=O)C=C`, the Potency entry in [1], in experiment [3], in [4], in experiment [9] and in experiment [8] was “inactive” each time. The compound was called inactive in [2].

As to `Cc1cc(Cc2cc(C)cc(C(C)(C)C)c2O)c(O)c(C(C)(C)C)c1`, the Potency in [1] is 19.6 µM (active) and 19.5 µM (active); in [3], 17.5 µM (active) and 21.9 µM (active); in [4], 21.8 µM (active) and 30.6 µM (active); in [5], 19.4 µM (active) and 27.3 µM (active); in [9] it was 11 µM (active) and 13.8 µM (active).

Take `CC(C)(C)NCC(O)c1cc(O)cc(O)c1` (configuration not stated): the Potency in experiment [1] was 1.9 nM (active). Besides, the compound was called inactive in experiment [2]. Also, the Potency entry in experiment [3], in experiment [4], in experiment [5], in [6], in experiment [7] and in experiment [8] was “inactive” in each case.

Turning to `Cc1cc(OCCOCC[N+](C)(C)Cc2ccccc2)ccc1C(C)(C)CC(C)(C)C`, the Potency in experiment [1] is 13.7 µM (active) and 19 µM (active); in experiment [3], 19.4 µM (active); in [4], 68.2 µM (active) and 29.8 µM (active); in experiment [5], 60.8 µM (active) and 29.8 µM (active); in experiment [8], 10.9 µM (active) and 4.77 µM (active).

In the case of `C1COC(NC(C2CC2)C2CC2)=N1`, the Potency entry in experiment [1], in [3], in experiment [4], in [5], in [9] and in experiment [6] was “inactive” in each case. Further, the Potency result in experiment [7] and in experiment [8] was “inactive” in each case. Besides, the result in experiment [2] was inactive.

Regarding `CCCN[C@H]1CCc2nc(N)sc2C1`, the Potency result in experiment [1], in [3], in experiment [4], in [5], in [9] and in [6] was “inactive” in each case. Besides, the Potency result in experiment [7] and in experiment [8] was “inactive” throughout. Further, the compound was called inactive in experiment [2].

Turning to `Oc1c(Cl)cc(Cl)c(Cl)c1Cc1c(O)c(Cl)cc(Cl)c1Cl`, the Potency is 54.8 µM (active) and 27.5 µM (active) and 9.52 µM (active) in experiment [1]; 17.3 µM (active) and 49 µM (active) in experiment [3]; 1.53 µM (active) and 1.93 µM (active) and 1.68 µM (active) in experiment [4]; 966 nM (active) and 1.37 µM (active) and 841 nM (active) in experiment [5]; 27.5 µM (active) in experiment [9]; 34.6 µM (active) and 49 µM (active) and 19 µM (active) in experiment [8].
